Results: publication PMC10668032, “Altered binding affinity of SIX1-Q177R correlates with enhanced WNT5A and WNT pathway effector expression in Wilms tumor”
The full ranking holds about 33,000 sequences; the median of “e-score” is about -0.05, and the highest 2% start at about 0.38. For the sample, the highest values were picked, then their nearest neighbours and some sequences at random.

Target: T1, SIX1-Q177R homeodomain (human, UniProt Q15475 108-198, Q177R)
T1 sequence: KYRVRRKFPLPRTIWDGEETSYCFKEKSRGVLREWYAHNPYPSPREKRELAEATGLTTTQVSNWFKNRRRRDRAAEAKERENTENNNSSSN
Assay: universal protein binding microarray; Universal all-10-mer PBM (8x60K, AMADID 030236), 300 nM GST-tagged protein, Alexa Fluor 488 anti-GST; buffer, salt, pH and temperature not stated (as in Berger); high values mean tight binding
Conditions: protein: ivt; tags: N-terminal GST; dsDNA, one strand shown
In short: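 GST-tagged homeodomains were made by in vitro transcription/translation and quantified by anti-GST western blot against a recombinant GST standard curve. They were applied in duplicate at 300 nM final concentration to universal 'all 10-mer' protein binding microarrays (8×60K format). Binding was quantified as 8-mer E-scores with the Universal PBM Analysis Suite.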

Sequence	binding signal
CACCGTCA	0.209 ± 0.0101 E-score
GATTACCC	0.175 ± 0.0203 E-score
CCCCTAAG	0.172 ± 0.0119 E-score
CAGAGCAC	0.19 ± 0.0352 E-score
CACTCTCC	0.192 ± 0.0425 E-score
ACTGCCCG	0.219 ± 0.00643 E-score
CACGGCTA	0.182 ± 0.0377 E-score
CCGATCCA	0.188 ± 0.0051 E-score
AGGTACTC	0.166 ± 0.0232 E-score
CGGATCCA	0.232 ± 0.0264 E-score
CCAGACAC	0.37 ± 0.0149 E-score
CACTTCAC	0.154 ± 0.0408 E-score
CGGTGTTA	0.4847 ± 0.00334 E-score
AGGGTTAC	0.162 ± 0.0418 E-score
CGTGTAGA	0.379 ± 0.0134 E-score
CGCACACA	0.16 ± 0.0759 E-score
ACAAGTGT	0.344 ± 0.0292 E-score
CCCGAGAC	0.204 ± 0.023 E-score
GTGTTCCA	0.361 ± 0.00459 E-score
ACCGCGGT	0.187 ± 0.0496 E-score
CCGGGTTC	0.22 ± 0.0235 E-score
CCGGGTAG	0.169 ± 0.0152 E-score
CAGGGGTC	0.242 ± 0.0124 E-score
AGTGTTCG	0.369 ± 0.0134 E-score
CAAGGGTA	0.19 ± 0.0194 E-score

Sequence	binding signal
CACCCGAG	0.297 ± 0.0235 E-score
AGTGTAGA	0.369 ± 0.0196 E-score
CACGGGTA	0.291 ± 0.0126 E-score
AGTGTGGA	0.162 ± 0.0186 E-score
CTGCGACA	0.195 ± 0.00854 E-score
ATGTGTAC	0.23 ± 0.0242 E-score
GTGATACA	0.172 ± 0.0198 E-score
GGCGGGTA	0.214 ± 0.0165 E-score
CTGGACAC	0.406 ± 0.0173 E-score
GGAACCCA	0.181 ± 0.0136 E-score
AACACAAC	0.176 ± 0.0727 E-score
CACGGCTC	0.154 ± 0.0275 E-score
CCTCTTTA	0.171 ± 0.0307 E-score
CTTGTGTC	0.168 ± 0.0605 E-score
ACACGGTC	0.4128 ± 0.00131 E-score
CGGATCAG	0.174 ± 0.00822 E-score
AAACACGA	0.324 ± 0.0263 E-score
ACCCCGAC	0.265 ± 0.018 E-score
CTACTCCC	0.228 ± 0.0226 E-score
AACGTGTA	0.353 ± 0.0523 E-score
CGTGTAAC	0.43 ± 0.0129 E-score
ACACCGTA	0.4704 ± 0.00388 E-score
CCGATACC	0.361 ± 0.0126 E-score
CCGGAGTA	0.227 ± 0.00414 E-score
GTGTTGTA	0.389 ± 0.00682 E-score

Sequence	binding signal
CAGTGTAC	0.4035 ± 0.00271 E-score
CCGCGCGG	0.172 ± 0.0537 E-score
CCTGTGTC	0.229 ± 0.0614 E-score
CGGTGTTC	0.476 ± 0.00165 E-score
GTTGGACA	0.245 ± 0.0116 E-score
AAGACACG	0.35 ± 0.00553 E-score
CCTTGACC	0.172 ± 0.00687 E-score
GACACTTA	0.383 ± 0.00709 E-score
ATATACCG	0.15 ± 0.0185 E-score
CACTCCCG	0.1824 ± 0.000608 E-score
GACACGAA	0.331 ± 0.0274 E-score
ACCCGGAA	0.272 ± 0.0105 E-score
ACGTACAC	0.436 ± 0.00504 E-score
CGGGGGTC	0.314 ± 0.0405 E-score
CAAGTACA	0.207 ± 0.0357 E-score
AGCACCCC	0.295 ± 0.0259 E-score
TGCGTACA	0.18 ± 0.00951 E-score
CACTCATA	0.195 ± 0.0111 E-score
CCCGGATA	0.164 ± 0.0511 E-score
CCCCATAG	0.209 ± 0.0311 E-score
CACCGCGG	0.3509 ± 0.00344 E-score
ACCAGGTG	0.217 ± 0.0167 E-score
AAGACACA	0.174 ± 0.0361 E-score
ACTTCTAC	0.182 ± 0.0104 E-score
AGTAGGTG	0.279 ± 0.025 E-score

Sequence	binding signal
CGATACCA	0.321 ± 0.00519 E-score
GGGTCGGA	0.227 ± 0.0525 E-score
GCCAACAC	0.3693 ± 0.00257 E-score
AGGGGTAC	0.273 ± 0.0106 E-score
ACACCCGA	0.457 ± 0.00947 E-score
GAGAACAC	0.3811 ± 0.000742 E-score
GGGAGTCA	0.221 ± 0.0066 E-score
CATACCCC	0.205 ± 0.0264 E-score
AGCGTGTA	0.419 ± 0.0156 E-score
CACCCCTG	0.351 ± 0.0108 E-score
CTGCACAC	0.247 ± 0.0168 E-score
AAAGTGTA	0.36 ± 0.0454 E-score
ATTACTCC	0.287 ± 0.0213 E-score
ACACCGGA	0.476 ± 0.00539 E-score
CACTATTA	0.158 ± 0.0138 E-score
CACGACCC	0.32 ± 0.0093 E-score
CACCCACC	0.252 ± 0.0101 E-score
CACTCTGA	0.239 ± 0.0406 E-score
AGGGGTAG	0.269 ± 0.00879 E-score
AGTGCGGA	0.161 ± 0.0458 E-score
CACGCGTA	0.184 ± 0.0106 E-score
AACCGGGT	0.218 ± 0.0414 E-score
ACCCTTCA	0.166 ± 0.0264 E-score
ATGTGTAG	0.183 ± 0.0469 E-score
CTTCTACC	0.203 ± 0.0258 E-score

Sequence	binding signal
CACCACCC	0.3364 ± 0.00314 E-score
AGTGTCAC	0.45 ± 0.00611 E-score
ACACTGCG	0.383 ± 0.00512 E-score
CGGGTGGC	0.178 ± 0.0577 E-score
GGAAGACA	0.155 ± 0.0119 E-score
CAAGGATA	0.184 ± 0.029 E-score
GTGTTAGA	0.41 ± 0.0163 E-score
CCCCTCGA	0.23 ± 0.0411 E-score
GCGAACCC	0.174 ± 0.0509 E-score
GGGCGACA	0.156 ± 0.0211 E-score
ACACTCCC	0.404 ± 0.00738 E-score
CACGTGGG	0.16 ± 0.0172 E-score
ATGGGTGC	0.154 ± 0.0381 E-score
CACTCTGG	0.187 ± 0.00384 E-score
GTTCCGGA	0.175 ± 0.0199 E-score
CGTGTCGA	0.404 ± 0.0138 E-score
CACCCCGG	0.338 ± 0.0167 E-score
CAACAACA	0.195 ± 0.00619 E-score
CCCCGACA	0.324 ± 0.012 E-score
ACCCAACA	0.251 ± 0.0117 E-score
CAGTGCAC	0.183 ± 0.0019 E-score
ACTGACCC	0.213 ± 0.011 E-score
CCTATAAC	0.194 ± 0.0389 E-score
ACGCCCAG	0.1915 ± 0.000269 E-score
ACTTACGC	0.164 ± 0.00788 E-score

Sequence	binding signal
CGACACCG	0.4907 ± 0.00417 E-score
GACACTGA	0.403 ± 0.0214 E-score
AGGGTATA	0.199 ± 0.0079 E-score
GTGCAACA	0.292 ± 0.0195 E-score
GTATCCGA	0.312 ± 0.0026 E-score
ATACACGG	0.401 ± 0.0111 E-score
CACTACGG	0.188 ± 0.0252 E-score
AGTGTTTC	0.299 ± 0.0238 E-score
AACACTCA	0.3999 ± 0.00301 E-score
GACTACAC	0.428 ± 0.0046 E-score
TGTACGAA	0.157 ± 0.0609 E-score
ACGTAGAG	0.156 ± 0.0478 E-score
TACACCAA	0.4751 ± 0.00401 E-score
CACCCCAA	0.336 ± 0.0263 E-score
TACACCCA	0.4707 ± 0.00252 E-score
GTGGGACA	0.171 ± 0.0189 E-score
ACAGGGGT	0.266 ± 0.0127 E-score
GTGAGCAC	0.159 ± 0.0143 E-score
CACTCGGC	0.237 ± 0.0125 E-score
CACCCGCG	0.301 ± 0.00786 E-score
CCTACCCG	0.183 ± 0.0228 E-score
CCATTACA	0.162 ± 0.00552 E-score
CACCATAA	0.303 ± 0.015 E-score
GAGATGTA	0.1954 ± 0.000318 E-score
ACCCTCCA	0.175 ± 0.00491 E-score

Sequence	binding signal
CCACACTA	0.206 ± 0.00246 E-score
CCCACACC	0.39 ± 0.0401 E-score
CGTGTGGA	0.159 ± 0.00165 E-score
ACGCCGAT	0.152 ± 0.0158 E-score
TACACGGA	0.402 ± 0.00597 E-score
GGCAACAC	0.4138 ± 0.00188 E-score
ACACTCCA	0.373 ± 0.0149 E-score
AACAAGGG	0.177 ± 0.0185 E-score
ACACCCAA	0.4542 ± 0.000742 E-score
ATCCGATC	0.213 ± 0.0309 E-score
GATACTCC	0.223 ± 0.00252 E-score
GAGTATCA	0.228 ± 0.0455 E-score
TACACCTA	0.47 ± 0.00841 E-score
CACCTAGA	0.276 ± 0.00873 E-score
AGACACGA	0.369 ± 0.0153 E-score
ATACTCTC	0.158 ± 0.0315 E-score
AAGTGTAG	0.37 ± 0.0123 E-score
GTTCGGTA	0.156 ± 0.0218 E-score
CGATCCCC	0.303 ± 0.0313 E-score
CGATACTC	0.211 ± 0.00408 E-score
CGCTCTAC	0.157 ± 0.026 E-score
ATGGGGTG	0.342 ± 0.0155 E-score
